Sampled rows, rich in hits. Any-hit rate of the full collection: about 3.4%.
ADAM10 inh: ADAM10 inhibition, QFRET primary screen; recombinant ADAM10, EDANS/DABCYL FRET peptide cleavage, 3 h; 370,000 tested, 0.62% active; inhibition, % at 7 µM;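 active = inhibition above a per-campaign cutoff equal to the mean of compounds falling between control-based bounds plus 3 SD, cut at about 20% in these data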;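 also: 0% = DMSO wells while the 100% control is not disclosed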
proKLK7 act: activates the human kallikrein-7 zymogen | P49862 | purified proKLK7, EDANS-DABCYL substrate fluorescence; 100% is mature enzyme control, 0% vehicle | activation, % at 7 µM | 370,000 tested, 0.9% active | AID 652039;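 active = activation above the mean of all tested compounds plus 3 SD, computed per campaign excluding outliers beyond control limits, cut at about 13% in these data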
PLCb3 inh: blocks human PLC-beta3 enzyme activity; Q01970; inhibition, % at 12.2 µM; 370,000 tested, 0.18% active; Purified PLC-beta3, fluorogenic substrate, fluorescence; in the data active = inhibition above about 11%;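 also: 0% = median of compound wells on plate and 100% = full blocker control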
PLCg1 inh: PLC-gamma1 (human) inhibition, primary screen; P19174; purified PLC-gamma1, fluorogenic substrate, fluorescence; inhibition, % at 12.2 µM; 370,000 tested, 0.84% active; AID 720700; in the data active = inhibition above about 9.5%
Target sequence (P19174 whole entry, looked up): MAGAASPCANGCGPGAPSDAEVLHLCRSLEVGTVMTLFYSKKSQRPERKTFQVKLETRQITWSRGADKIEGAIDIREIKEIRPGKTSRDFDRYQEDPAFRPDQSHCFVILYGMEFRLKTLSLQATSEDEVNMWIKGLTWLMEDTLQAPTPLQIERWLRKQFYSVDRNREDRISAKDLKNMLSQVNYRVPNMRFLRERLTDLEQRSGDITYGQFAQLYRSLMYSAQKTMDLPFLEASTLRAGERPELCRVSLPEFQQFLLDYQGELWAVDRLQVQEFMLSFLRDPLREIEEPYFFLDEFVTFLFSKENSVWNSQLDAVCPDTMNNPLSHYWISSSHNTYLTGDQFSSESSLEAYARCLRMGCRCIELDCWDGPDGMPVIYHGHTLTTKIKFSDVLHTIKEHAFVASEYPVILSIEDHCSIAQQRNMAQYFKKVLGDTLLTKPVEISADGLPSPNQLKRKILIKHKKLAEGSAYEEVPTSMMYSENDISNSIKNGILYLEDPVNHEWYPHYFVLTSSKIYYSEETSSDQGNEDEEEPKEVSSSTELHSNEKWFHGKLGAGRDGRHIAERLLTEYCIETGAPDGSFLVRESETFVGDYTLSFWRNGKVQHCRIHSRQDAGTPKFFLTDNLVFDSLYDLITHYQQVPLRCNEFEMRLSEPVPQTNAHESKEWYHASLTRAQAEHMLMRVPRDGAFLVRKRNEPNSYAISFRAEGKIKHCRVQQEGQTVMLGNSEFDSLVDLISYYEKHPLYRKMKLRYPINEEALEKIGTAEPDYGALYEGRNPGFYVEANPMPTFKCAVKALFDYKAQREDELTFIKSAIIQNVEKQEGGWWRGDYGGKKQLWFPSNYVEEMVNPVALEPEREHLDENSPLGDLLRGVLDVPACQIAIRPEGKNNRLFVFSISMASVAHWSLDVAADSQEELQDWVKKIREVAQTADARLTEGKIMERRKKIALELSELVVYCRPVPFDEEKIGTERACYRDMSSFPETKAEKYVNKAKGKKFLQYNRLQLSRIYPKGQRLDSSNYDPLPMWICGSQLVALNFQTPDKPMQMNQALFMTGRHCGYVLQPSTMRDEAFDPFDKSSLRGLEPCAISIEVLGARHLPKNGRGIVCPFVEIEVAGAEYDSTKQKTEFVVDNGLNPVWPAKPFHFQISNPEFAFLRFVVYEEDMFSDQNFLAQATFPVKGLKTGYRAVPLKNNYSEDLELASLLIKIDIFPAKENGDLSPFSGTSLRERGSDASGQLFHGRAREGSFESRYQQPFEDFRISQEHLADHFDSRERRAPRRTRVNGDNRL
sPLA2-III inh: Inhibits HGIII-sPLA2 liposome hydrolysis, primary screen | inhibition, % at 12.2 µM | QFRET BODIPY PC-A2 liposome hydrolysis, fluorescence | 370,000 tested, 0.56% active;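 active = inhibition above mean plus 3 SD of compounds lying within the high and low control bounds, cut at about 19% in these data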;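 also: 0% = median of test compound wells and 100% = no enzyme DMSO wells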
ADAM17 inh: ADAM17 inhibition, QFRET primary screen; P78536; recombinant ADAM17, EDANS/DABCYL FRET peptide cleavage; inhibition, % at 6.95 µM; 370,000 tested, 0.83% active;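 active = inhibition above the mean of compounds lying between control limits plus 3 SD, set per campaign, cut at about 8.5% in these data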;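 also: 0% = DMSO-only wells as the low control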
hGIII sPLA2 conf: human GIII-sPLA2 inhibition, confirmation; recombinant hGIII-sPLA2, BODIPY PC-A2 QFRET fluorescence; 2,000 tested, 34% active; shares compounds with sPLA2-III inh; inhibition, % at 12.2 µM; AID 743280;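 active = mean inhibition across triplicates above the hit cutoff set in the earlier primary screen, cut at about 19% in these data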;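 also: 0% = enzyme with DMSO and 100% = DMSO wells lacking enzyme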
BODIPY interf: 535nm fluorescence interference, HGIII-sPLA2 counter-screen. shares compounds with sPLA2-III inh. BODIPY FL product fluorescence interference, QFRET. inhibition, % at 12.2 µM. 2,000 tested, 8.5% active;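 active = average inhibition above the solvent-only control mean plus 3 SD, cut at about 6% in these data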;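 also: 0% = DMSO with substrate plus product and 100% = DMSO with substrate alone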
* = called active by the depositor; i = inactive; . = no result shown.

SMILES	ADAM10 inh	proKLK7 act	PLCb3 inh	PLCg1 inh	sPLA2-III inh	ADAM17 inh	hGIII sPLA2 conf	BODIPY interf
CCc1cnc(Nc2nc(C(N)Cc3ccc(Cl)cc3)cs2)nc1 (configuration not stated)	-6	0	3	5	9	0	.	.
CCc1ccccc1NC(=S)NC1CC2CCC(C1)N2Cc1ccco1 (configuration not stated)	-5	0	-2	5	21*	0	14	-8
O=C(NC(=S)NNC(=O)c1ccccc1O)c1ccccc1	6	0	-5	2	31*	-10	25*	-3
CN(C)c1ccc(N=Cc2nc(-c3ccccc3)oc2OC(=O)c2cccc(Cl)c2)cc1	4	0	-7	-10	22*	-1	8	-4
FC(F)(F)c1cc(-c2ccccc2)nc(N2CCCCCC2)n1	0	0	6	3	20*	-6	5	-5
Cn1c(=O)c2cc(NC(=O)CCc3cccnc3)ccc2n1Cc1cccc(C(F)(F)F)c1	i	5	-347	-267	-7	-444	.	.
CN(C)C(=O)NC1c2ccccc2-c2ccccc21	4	1	6	3	-1	0	.	.
COc1cc(OC)cc(-c2c(-c3cccs3)c3cc(-c4ccc5[nH]ccc5c4)ccc3n2C)c1	-168	-17	-336	-226	20*	-44	37*	8.7*
CCCCN1C(=O)Cc2c1nc(N)c1c(N)nc(N(CCC)CCC)c(C#N)c21	-92	-1	-228	-166	28*	-12	11	-8
CCOc1cc(/C=N/NC(=O)C(OC)c2ccccc2)ccc1O (configuration not stated)	-24	-8	-16	-11	7	-15	.	.
COc1cccc(CNC(=O)[C@H]2CCCN2C(=O)[C@H]2CCCN2C(=O)c2ccc(C)cc2)c1	-16	0	-1	2	22*	-3	-2	-10
c1nc(NCC2CCCC2)c2cc(-c3ccc4c(c3)OCO4)ccc2n1	-157	.	-146	-99	-9	-77	.	.
COC(=O)c1ccc(NC(=O)CNCc2ccncc2)cc1	-15	0	-1	-4	21*	-6	3	-5
C[C@@H]1COc2cc(Br)ccc2S(=O)(=O)N1Cc1cn(CCC2OCCCO2)nn1	-9	0	-3	-1	9	-3	.	.
O=C(N/N=C/c1c(O)ccc2ccccc12)c1cccc(C(F)(F)F)c1	-6	-1	-66	-61	43*	0	-11	-5
COc1ccc(C=NNC(=O)c2cc(-c3ccc(C)c(C)c3)n[nH]2)cc1OCc1ccccc1	-7	1	-35	-17	-7	-6	.	.
CCOC(=O)c1c(NC(=O)CSc2nnc(-c3c[nH]c4ccccc34)n2CCOC)sc2c1CCCCC2	5	0	-5	-1	-8	-1	.	.
C[N+](C)(C)CCCCCC[N+](C)(C)C	-1	-1	3	3	3	1	.	.
Cc1ccc(/C=N/n2c(-c3cccnc3)n[nH]c2=S)s1	10	0	-2	3	28*	0	19*	-4
C1=CCC(CN2CCN(C3CCCCCC3)CC2)CC1 (configuration not stated)	-7	0	-4	7	20*	0	0	-14
O=C(CCCn1c(=S)[nH]c2ccccc2c1=O)NC1CCCCC1	3	0	0	0	5	-1	.	.
Cc1cc(C)nc(SCc2cc(=O)c(OC(=O)c3ccc(Cl)c([N+](=O)[O-])c3)co2)n1	-2	0	-2	2	22*	1	-17	-11
CC(C)CCNC(=S)Nc1ccc2nc3n(c(=O)c2c1)CCCCC3	-17	0	-1	-2	20*	-4	13	-12
CCN(CC)S(=O)(=O)c1ccc(C)c(NC(=O)COc2ccc3c(C)cc(=O)oc3c2)c1	-3	0	3	-1	20*	-7	-12	-11
Cc1ccc2nc(C3CCCN(C(=O)NCc4ccccc4)C3)[nH]c2c1 (configuration not stated)	-2	0	3	8	6	6	.	.
SMILES	ADAM10 inh	proKLK7 act	PLCb3 inh	PLCg1 inh	sPLA2-III inh	ADAM17 inh	hGIII sPLA2 conf	BODIPY interf
CN(C)S(=O)(=O)c1cccc(NC(=O)CSc2nc3ccccc3[nH]2)c1	0	1	-1	8	-15	-2	.	.
COc1ccc(CCNC(=O)Nc2ccc3c(c2)c(=O)n(C)n3Cc2ccc(Cl)cc2)cc1OC	i	-9	-405	-308	-14	-350	.	.
O=C(N[C@@H](Cc1ccccc1)C(=O)Nc1ccc(F)cc1)C1CCNCC1	-5	0	-3	6	7	2	.	.
Cc1ccccc1Cn1cc(CN2[C@@H](CC(C)C)COc3cc(Br)ccc3S2(=O)=O)nn1	3	0	3	1	0	-2	.	.
CCC(C)[C@H](NC(=O)N1CCCCC1)C(=O)OC (some centres not stated)	-6	1	-6	-2	23*	-1	0	-4
COc1ccc(-c2cc(C(F)(F)F)nc(N3CCCCCC3)n2)cc1	-9	-1	0	0	0	0	.	.
Cc1nc2ccccn2c1C(=O)N=Nc1c(O)n(CCC(C)C)c2ccccc12	1	0	-1	6	22*	3	-5	-10
O=C1c2ccccc2NC(c2ccco2)N1O (configuration not stated)	-37	0	-12	-14	-6	-15	.	.
C[C@H]1C2CC(OC(=O)Nc3ccc(C(F)(F)F)cc3)C(C2)[C@H]2CCCCN21 (some centres not stated)	-1	0	2	6	4	0	.	.
NC(N)=NS(=O)(=O)c1ccc(NC(=S)NC(=O)/C=C/c2ccc(F)cc2)cc1	-4	0	-7	7	22*	-3	4	-5
COc1ccc(C(=O)Cc2cc3cccc(OC)c3oc2=O)cc1	2	1	-4	-1	-18	0	.	.
O=S1(=O)c2ccc(N3CCCC3)cc2Oc2ccccc2CN1Cc1cn(Cc2cccc(C(F)(F)F)c2)nn1	9	-1	1	6	13	5	.	.
O=[N+]([O-])c1cc([N+](=O)[O-])c(Oc2cccc3ccccc23)cc1NN1CCCCC1	-14	-1	2	6	9	-2	.	.
O=C(CSc1nc2ccccc2c(=O)n1-c1ccc(F)cc1)Nc1cc(S(=O)(=O)N2CCOCC2)ccc1Cl	7	-1	-3	1	-5	3	.	.
